Screens as filed in PubChem BioAssay.
DUSP3 inh – VHR1 phosphatase inhibitors, primary screen, biochemical, absorbance, uHTS. Dual specificity protein phosphatase 3 (Homo sapiens), P51452. recombinant VHR phosphatase, pNPP absorbance. inhibition, % at 13.3 µM. 0.52% of 290,000 active. AID 1654, 2009; in the data active = inhibition above about 50%
TcdB inh – TcdB glycohydrolase inhibitors, primary screen, biochemical, single point, plate reader; inhibition, % at 9.99 µM; TcdB glycohydrolase enzymatic assay; 0.24% of 350,000 active; in the data active = inhibition above about 10%
PrPC TRFRET – inhibitors of human cell surface prion protein PrPC, primary screen, cell-based, TR-FRET. inhibition, % at 13.8 µM. Major prion protein (Homo sapiens), P04156. TR-FRET read-out. 0.43% of 370,000 active; in the data active = inhibition above about 24%
PrPC TRFRET cf – confirmation of inhibitors of cell surface human prion protein, confirmation, cell-based, TR-FRET; shares compounds with PrPC TRFRET; cell surface PrPC level; inhibition, % at 13.8 µM; 65% of 1,500 active; in the data active = inhibition above about 25%
LD9 tox – cytotoxicity in LD9 cells, cytotoxicity control for cell surface PrPc inhibitor project, cell-based, luminescence, high throughput; shares compounds with PrPC TRFRET; inhibition, % at 13.8 µM; luminescence viability; 29% of 1,500 active; AID 743201, 2013; in the data active = inhibition above about 9.5%
A number is an active result; . = inactive; / = not tested or not shown. Compounds with a hit are over-represented: about 0.82% of the library has one in this group of screens.

SMILES	DUSP3 inh	TcdB inh	PrPC TRFRET	PrPC TRFRET cf	LD9 tox
COc1ccc(NC(=O)N(C)C[C@@H]2OCCCC[C@@H](C)Oc3ccc(N(C)C)cc3C(=O)N([C@@H](C)CO)C[C@H]2C)cc1	/	.	/	/	/
COc1ccc(C(=O)CSc2nc(C)cc(=O)[nH]2)cc1	.	/	.	/	/
Cc1cc(C)nc(N2CCCC(C(=O)Nc3ccc(F)cc3)C2)n1 (configuration not stated)	.	.	.	/	/
COc1cc(-c2nc3ccc(C)cn3c2NCc2ccccc2)ccc1SC1CCCCC1	/	.	25.4	.	11.3
C[C@@H]1CN([C@H](C)CO)S(=O)(=O)c2ccc(-c3cncnc3)cc2O[C@H]1CN(C)CC1CC1	/	.	/	/	/
C=CCNC(=O)c1onc(CSc2ccc(OC)cc2)c1C(=O)O	.	.	36.8	.	.
CCOc1ccc2[nH]cc(C(=O)NCc3ccccc3)c(=O)c2c1	.	.	24.9	.	.
CO/N=C/Cc1c([N+](=O)[O-])c(C)nn1C	.	.	.	/	/
Cc1cccc(CC(=O)NCCn2c(C)cc3ccccc32)c1	.	.	27	.	.
CCN(CC(=O)Nc1c(F)cccc1F)C(=O)c1cc(-c2cccs2)nn1-c1ccccc1	/	.	24.6	28.1	.
COc1ccccc1NC1=NCC(=O)N1Cc1ccccc1	.	/	.	/	/
Cc1cc2ccccc2n1CCNC(=O)C(C)Oc1ccccc1 (configuration not stated)	.	.	41	30	.
COc1ccc(CN(C)C[C@@H]2OCCCC[C@@H](C)Oc3ccc(NS(=O)(=O)c4cn(C)cn4)cc3C(=O)N([C@H](C)CO)C[C@H]2C)cc1	/	.	/	/	/
NC(Cc1ccccc1)c1csc(NC(=O)Nc2ccccc2Oc2ccccc2)n1 (configuration not stated)	/	.	25.0	27.4	.
C[C@@H]1CN([C@H](C)CO)C(=O)c2cc(NC(=O)CCN3CCOCC3)ccc2O[C@@H]1CN(C)Cc1ccncc1	/	.	/	/	/
CCCC(=O)Nc1ccc2c(c1)C(=O)N(C)C[C@@H](OC)[C@@H](C)CN(C(=O)CN(C)C)[C@H](C)CO2	/	.	/	/	/
COc1ccc([N+](=O)[O-])c(S(=O)(=O)c2ccc(Cl)cc2)n1	.	.	.	/	/
CC(C)(C)c1csc(NC(=O)Cn2cnc3ccccc3c2=O)n1	.	/	35.5	24.9	.
COc1ccccc1N1CCN(c2nc3ccccc3nc2C(C#N)C(=O)OC(C)C)CC1 (configuration not stated)	.	/	25.3	.	.
Cn1c2ccccc2c(=O)c2ccc(C#Cc3ccc(N)cc3)cc21	.	.	28.8	52.7	19.0
COc1ccc(/C=C/C(=O)NCCN2CCOCC2)cc1OC	.	.	.	/	/
COc1ccc(NC(=O)N(C)C[C@H]2Oc3cc(C#CCN(C)C)ccc3S(=O)(=O)N([C@H](C)CO)C[C@H]2C)cc1	/	.	/	/	/
CC#CC[N+](C)(C)CCCCCCCCCCCC	.	.	25	28	16
CN1/C(=C\C(=S)NC(=O)c2ccc([N+](=O)[O-])cc2)C(C)(C)c2ccccc21	.	/	.	/	/
C=CCNC(=O)c1onc(CSc2ccccc2)c1C(=O)O	.	.	.	/	/
SMILES	DUSP3 inh	TcdB inh	PrPC TRFRET	PrPC TRFRET cf	LD9 tox
C[C@@H]1CN([C@@H](C)CO)C(=O)c2cccc(N(C)C)c2O[C@@H]1CN(C)C(=O)Nc1ccccc1	/	.	/	/	/
COC(=O)C(c1ccccc1)C(CC(=O)c1ccccc1)c1ccccc1 (configuration not stated)	/	.	.	/	/
COc1ccc(NC(=O)c2ccc(N3CCOCC3)nc2)cc1	.	.	.	/	/
Cn1cnc2c1c(=O)n(Cc1cccc(Br)c1)c(=O)n2C	.	/	.	/	/
O=C(NNc1ccccc1Br)C(O)(c1cccc(C(F)(F)F)c1)c1cccc(C(F)(F)F)c1	.	/	30	.	.
N#Cc1ccc(NC(=O)CCc2nc3ccccc3s2)cc1	.	/	.	/	/
COc1ccccc1NC(=O)CSc1ncnc2c1oc1ccccc12	.	/	26.5	.	.
CC(=O)NC(Cc1cc(C)ccc1C)C(=O)N1CCN(C(=O)c2ccccc2Br)CC1 (configuration not stated)	.	/	.	/	/
CCO[C@H]1OC(C(=O)NCc2ccccc2)=C[C@@H](c2ccc(C(F)(F)F)cc2)[C@@H]1CCCO	.	.	.	/	/
C[C@@H]1CN([C@@H](C)CO)C(=O)Cc2cc(NC(=O)c3ccncc3)ccc2O[C@H]1CN(C)S(=O)(=O)c1ccc(F)cc1	/	.	/	/	/
OC(CSc1nc(-c2ccccc2)c(-c2ccccc2)o1)CC(O)c1ccccc1 (configuration not stated)	/	.	/	/	/
COc1ccc(S(=O)(=O)N(C)C[C@@H]2Oc3ccc(NC(=O)Nc4c(C)noc4C)cc3C(=O)N([C@H](C)CO)C[C@H]2C)cc1	/	.	/	/	/
O=C(C[C@@H]1CC[C@@H](NS(=O)(=O)c2ccccc2)[C@H](CO)O1)NCc1ccccc1F	/	.	/	/	/
CC[C@H](CO)Nc1nc(Nc2cccc(Cl)c2)c2ncn(C(C)C)c2n1	.	.	24.7	.	11.3
C[C@H](CO)N1C[C@H](C)[C@H](CN(C)S(C)(=O)=O)Oc2c(NC(=O)Nc3ccc(F)cc3)cccc2C1=O	/	.	/	/	/
COc1ccc(S(=O)(=O)Nc2ccc3c(c2)C(=O)N([C@@H](C)CO)C[C@H](C)[C@@H](CN(C)C(=O)Nc2cccc4ccccc24)O3)cc1	/	.	/	/	/
C[C@H](CO)N1C[C@H](C)[C@@H](CN(C)C(=O)Nc2ccc3c(c2)OCO3)OCCCC[C@H](C)Oc2ccc(NC(=O)Nc3ccccc3)cc2C1=O	/	.	/	/	/
Cc1cc2cc(CNC(=O)c3ccc(S(=O)(=O)N(C)C)cc3)ccc2n1C	.	.	53.6	36.4	.
C[C@@H]1CCCCO[C@H](CN(C)C(=O)Nc2ccc(F)cc2)[C@@H](C)CN([C@H](C)CO)C(=O)c2cc(NS(=O)(=O)c3cn(C)cn3)ccc2O1	/	.	/	/	/
CC(C)c1cn(CC[C@H]2CC[C@H](NS(=O)(=O)c3ccccc3)[C@@H](CO)O2)nn1	/	.	/	/	/
COc1ccc(C[C@H]2NC[C@H](O)[C@H]2OC(C)=O)cc1	/	.	89	102	47
Clc1ccc(N=NN2CCOCC2)cc1	.	.	.	/	/
C=C[C@@H](OC)[C@H](OC(=O)Nc1ccc(SC)cc1)c1ccc(OCCO)cc1	/	.	/	/	/
CC(=O)N1[C@H](C(=O)NC2CCC2)[C@@H](CO)[C@@H]2Cn3c(ccc(C4=CCCC4)c3=O)[C@@H]21	/	.	/	/	/
CCC(C)NC(=O)Nc1ccccc1F (configuration not stated)	.	/	.	/	/
CN(C)S(=O)(=O)c1ccc(NC(=O)/C=C/c2ccccc2Cl)cc1	.	/	.	/	/
CS(=O)(=O)Nc1ccccc1C(=O)N1CCOCC1	.	/	34.3	.	.
O=C(NCC(c1cccs1)N1CCOCC1)c1ccccc1NS(=O)(=O)c1ccc(Cl)c([N+](=O)[O-])c1 (configuration not stated)	.	.	.	/	/
